An excerpt weighted towards active compounds, which were near 2.7% of everything screened.
CFTR F508del cor = CFTR F508del correction in bronchial cells. activity (quench increase), % at 7.58 µM. CFBE cells, YFP halide quenching; stimulated with forskolin plus potentiator P3; % fluorescence drop versus neutral controls. hit rate 0.36% among 350,000;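 active = mean added fluorescence quench of at least 8% versus neutral control, with both replicates also reaching 8%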;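 also: cells transiently co-express mutant CFTR-F508del with the halide-sensitive YFP; corrector assay measuring rescue of mutant channel to the surface after 24 h compound exposure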
MITF act = increases MITF-driven TRPM1 promoter luciferase signal. SK-MEL-5 TRPM1-promoter luciferase, 24 h; % of positive control, neutral wells = 0. activation, % at 12.5 µM. hit rate 0.75% among 300,000;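 active = mean activation of at least 80% with every replicate also reaching 80%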;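 also: 0% = neutral control wells and 100% = parthenolide positive control wells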
Wnt act = Wnt/beta-catenin pathway activation; Wnt/beta-catenin reporter cell assay, activator, plate reader; activation, % at 9.35 µM; hit rate 1.2% among 300,000; AID 743398; in the data active = activation above about 30%, passing the limit was not always enough;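 also: 0% = neutral control wells and 100% = positive control wells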
GSIS activator = GLuc luminescence reporter in INS-1E cells, primary screen for activators of glucose-dependent secretion of insulin; AID 743287; INS-1E GLuc reporter insulin secretion, 2-3 h; activation, % at 16.6 µM; hit rate 0.61% among 370,000;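 active = lowest replicate activation of at least 40%, so every replicate reaches that level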;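 also: 0% = median of neutral control wells and 100% = median of IBMX positive control wells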
HIV Env fusion = inhibitors of HIV Env-mediated cell fusion; hit rate 1.1% among 360,000; HeLa-JRFL Env/CEM21 cell fusion, luciferase; inhibition, % at 12.3 µM;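 active = mean replicate inhibition score of at least 50 and every replicate individually at or above 50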;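 also: 0% = plate neutral controls and 100% = maraviroc near 300 nM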
* hit, by the source's call; i = inactive; / = no result given; [ ] = dose if it differs, or a comment.

SMILES | CFTR F508del cor | MITF act | Wnt act | GSIS activator | HIV Env fusion
CCCn1c(=O)c2[nH]cnc2n(-c2ccccc2C)c1=O | 0 | 0 | 3 | -11 | 1
Clc1ccc(-c2nc(-c3ccncc3)no2)c(Cl)c1 | 3 | / | 60* | -5 | -51
CCS(=O)(=O)N[C@@H]1CC[C@@H](CC(=O)Nc2ccc(-c3ccccc3)cc2)O[C@@H]1CO | -2 | / | / | 3 | -12[16.7 µM]
O=C(O)c1cc(NC(=O)c2ccc([N+](=O)[O-])cc2)cc(NC(=O)c2ccc([N+](=O)[O-])cc2)c1 | -1 | -2 | 8 | -6 | 17
Cc1cc(Br)c(NC(=O)C(C)Sc2nnnn2C)c(Br)c1 (stereo not drawn) | 12* | 1 | 1 | -18 | -1
CN(C)C(=O)C[C@@H]1CC[C@H](NC(=O)c2ccc(F)cc2)[C@H](CO)O1 | 1 | / | / | 2 | -35[16.7 µM]
CCc1ccc(-c2c(C)sc(NC(=O)C3CCC3)c2C#N)cc1 | / | 5 | 4 | 139* | 3
Cc1ccc(Cl)cc1N1CCN(C(=O)CSc2nnc3n2C(C)(C)Cc2ccccc2-3)CC1 | / | / | / | -31 | 76*
COc1ccc(N=C2C(=O)N3CCCc4cccc2c43)cc1 | 12* | -6 | / | -11 | 10
Nc1ccc(O)c2c(=O)cc(-c3ccccc3Cl)oc12 | 2 | 109* | 54* | 10 | -144
Fc1ccccc1COc1ccc(/C=N/n2cnnc2)cc1 | / | / | 37* | / | -27
COc1ccccc1C(=O)NCCC(=O)NC1CCCCC1C (stereo not drawn) | -1 | -3 | -2 | 5 | -38
C[C@H]1CCCCO[C@@H](CN(C)Cc2ccccc2)[C@@H](C)CN([C@@H](C)CO)C(=O)c2cc(NC(=O)Nc3ccc(C(F)(F)F)cc3)ccc2O1 | 3 | / | / | 8 | 68*[16.7 µM]
O=C(O)CCC(=O)OCc1c(-c2ccccc2)ncc2ccccc12 | 0 | 4 | 0 | 0 | -5
O=C(Nc1ccc2c(c1)[C@H]1C[C@@H](CC(=O)N3CCOCC3)O[C@@H](CO)[C@H]1O2)Nc1ccccc1F | -1 | / | / | 16 | -18[16.7 µM]
c1ccc2c(c1)CCCC2C1=NCCN1 (stereo not drawn) | 3 | 0 | 1 | / | 11
CCCn1c(C)cc(C)c(C#N)c1=O | / | 6 | / | 43* | /
N#C/C(=C\c1ccc(OCc2cccc(C(=O)O)c2)cc1)C(=O)NCc1ccco1 | 1 | 11 | 39* | -13 | -32
CC(C)C#Cc1cnc2c(c1)C(=O)N([C@@H](C)CO)C[C@@H](C)[C@H](CN(C)C(=O)c1ccccn1)O2 | -4 | / | / | -13 | -13[16.7 µM]
CCOc1ncccc1C(=O)NCc1cccc(OC)c1 | / | 7 | / | 88* | 9
Cc1ccc(C(=O)/C=C/Nc2ccccc2C(N)=O)cc1 | / | 1 | 39* | / | i
C[C@@H]1CN([C@H](C)CO)C(=O)c2cc(NC(=O)Nc3cccc4ccccc34)ccc2O[C@H]1CN(C)Cc1ccc(-c2ccccc2)cc1 | 6 | / | / | 8 | /
COc1ccc(CCNc2ccc(C(CC(N)=O)NC(=O)Cc3ccc(Br)cc3)cc2[N+](=O)[O-])cc1 (stereo not drawn) | 0 | -6 | -2 | -7 | 74*
c1ccc(-c2ccccc2-c2nc(-c3ccncc3)no2)cc1 | / | 16 | / | / | /
O=C(C[C@H]1CC[C@@H](NC(=O)C2CCOCC2)[C@H](CO)O1)Nc1ccccc1 | -2 | / | / | 6 | /
SMILES | CFTR F508del cor | MITF act | Wnt act | GSIS activator | HIV Env fusion
CC(C)NC(=O)COc1ccc(S(=O)(=O)N(C)Cc2ccccc2)cc1 | 2 | -4 | 44* | 5 | -4
c1ccc(-c2csc(Nc3ncccn3)n2)cc1 | / | 40 | / | 59 | /
CNC(=O)C[C@H]1CC[C@@H]2[C@H](COC[C@@H](O)CN2C(=O)c2ccccn2)O1 | 7 | / | / | 3 | /
COc1ccc2c3c([nH]c2c1)[C@H](CO)N(C(=O)Nc1c(C)noc1C)CC31CN(CC2CC2)C1 | / | / | / | 10 | /
COc1ccc(/C(O)=C2/C(=O)C(=O)N(c3ccccn3)C2c2ccc(F)cc2)cc1 (stereo not drawn) | -3 | 84* | 1 | / | -10
C(=N\Nc1ccccn1)/c1c[nH]c2ccccc12 | / | / | -2 | 13 | -23
CCOC(=O)c1ccc(N/C=C/C(=O)C(C)(C)C)cc1 | 5 | 57 | 78* | -22 | -7
COc1ccc(S(=O)(=O)N(C)C[C@H]2Oc3c(NS(=O)(=O)c4cccs4)cccc3C(=O)N([C@@H](C)CO)C[C@@H]2C)cc1 | -2 | / | / | 0 | /

Screening results from PubChem BioAssay.
